Measurements from PubChem BioAssay (Tox21).
Several values for one entry are separate records, joined by “and”; a condition that tells them apart may be missing. Equal values may be shown once. Records with an inconclusive call do not appear. The source holds several records for some structures; these can differ, active in one and inactive in another. Activity calls are given as the source filed them. Unless noted, calls come from the whole dose curve; as a rule, active = well fitted curve in the direction sought with a large enough effect in the repeat runs; inconclusive = weak or mixed curves; inactive = no such curve, though single readings can be large; an effect the other way counts as inactive or inconclusive.

How the values were obtained:
[1] = qHTS assay to test for compound auto fluorescence at 535 nm (green) in HEK293 cells (AID 720680)
[2] = qHTS assay to test for compound auto fluorescence at 460 nm (blue) in HEK293 cell free culture (AID 720681)
Procedure, shortened: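 Test compounds were pinned into cell-free culture medium (DMEM with 10% FBS) and fluorescence was read directly at Ex/Em 405/460 nm. Signals were expressed as fluorescence equivalents of triamterene, with DMSO vehicle as control.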

[3] = qHTS assay to test for compound auto fluorescence at 535 nm (green) in HEK293 cell free culture (AID 720682)
Procedure, shortened: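 Fluorescein serves as the green reference fluorophore; each compound's intrinsic emission at 535 nm (excitation 485 nm) is reported as an equivalent amount of that dye, measured in serum-containing DMEM without cells.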

[4] = qHTS assay to test for compound auto fluorescence at 590 nm (red) in HEK293 cell free culture (AID 720683)
Procedure, shortened: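 Tox21 10K library compounds were pinned into cell-free DMEM with 10% FBS and fluorescence was read at excitation 540 nm. Activity is expressed as Rose Bengal sodium equivalency.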

[5] = qHTS assay to test for compound auto fluorescence at 590 nm (red) in HepG2 cell free culture (AID 720684)
Procedure, shortened: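 Measured in medium alone (MEM containing 10% FBS) following pintool addition of compound; emission at 590 nm with 540 nm excitation, referenced to Rose Bengal sodium.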

[6] = qHTS assay to test for compound auto fluorescence at 460 nm (blue) in HepG2 cell free culture (AID 720685)
Procedure, shortened: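 Compound (23 nL) or DMSO pinned into cell-free MEM with 10% FBS; blue fluorescence read at 405/460 nm excitation/emission, expressed as auto-fluorescence equivalency to triamterene.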

[7] = qHTS assay to test for compound auto fluorescence at 535 nm (green) in HepG2 cell free culture (AID 720686)
[8] = qHTS assay to test for compound auto fluorescence at 460 nm (blue) in HepG2 cells (AID 720687)
Procedure, shortened: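 Cells (2,000/well in MEM with 10% FBS) attached overnight at 37 C, then were exposed to compound or DMSO for 1 hr at 37 C, 5% CO2. Fluorescence read at Ex/Em 405/460 nm, expressed as triamterene-equivalent signal.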

[9] = molecular target: Glucocorticoid receptor (Homo sapiens) (UniProt P04150); assay: qHTS assay to identify small molecule agonists of the glucocorticoid receptor (GR) signaling pathway (AID 720691; active = well fitted activation curve with a large enough effect in the signal ratio in the repeat runs, not every such curve was filed as active; the % refers to the signal ratio)
Procedure, shortened: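 qHTS in GR-bla HeLa cells: 4 h settling at 37 C/5% CO2, 18 h compound incubation at 37 C, 2 h LiveBLAzer B/G FRET substrate at room temperature, fluorescence intensity measured.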

[10] = qHTS assay to identify small molecule antagonists of the glucocorticoid receptor (GR) signaling pathway - cell viability counter screen (AID 720693); note: nearly all actives have a fitted effect of over 55% in size
[11] = qHTS assay for identifying genotoxic compounds that show differential cytotoxicity against isogenic chicken DT40 cell lines with known DNA damage response pathways - wild type cell line (AID 743012); note: nearly all actives have a fitted effect of over 60% in size; note: potency is the fitted concentration of half-maximal effect
Procedure, shortened: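 First, wild type DT40 cells were plated at 300 per well and equilibrated about 0.5 h at 37 C/5% CO2. Next, compounds in DMSO were added and exposure lasted 40 h. Finally, CellTiter-Glo was added for 30 min at room temperature and luminescence recorded.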

[12] = qHTS assay for identifying genotoxic compounds that show differential cytotoxicity against isogenic chicken DT40 cell lines with known DNA damage response pathways - Rev3 mutant cell line (AID 743014); note: nearly all actives have a fitted effect of over 55% in size
[13] = qHTS assay for identifying genotoxic compounds that show differential cytotoxicity against isogenic chicken DT40 cell lines with known DNA damage response pathways - Rad54/Ku70 mutant cell line (AID 743015); note: nearly all actives have a fitted effect of over 60% in size; note: potency is the fitted concentration of half-maximal effect
[14] = qHTS assay to identify small molecule antagonists of the androgen receptor (AR) signaling pathway - cell viability counter screen (AID 743033; note: nearly all actives have a fitted effect of over 45% in size; note: potency is the fitted concentration of half-maximal effect)
[15] = qHTS assay to identify small molecule antagonists of the androgen receptor (AR) signaling pathway using the MDA cell line - cell viability counter screen (AID 743041; note: nearly all actives have a fitted effect of over 45% in size)
Procedure, shortened: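 Viability counter screen run alongside the AR antagonist reporter: cells seeded 5 h before compound, R1881 added, 16 h incubation at 37C without CO2, fluorescent CellTiter-Fluor signal quantified.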

[16] = qHTS assay to identify small molecule antagonists of the thyroid receptor (TR) signaling pathway - cell viability counter screen (AID 743064); note: nearly all actives have a fitted effect of over 50% in size; note: potency is the fitted concentration of half-maximal effect
Procedure, shortened: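 Fluorescence from CellTiter-Fluor, added after 23.5 h exposure at 37 °C, reported viability of GH3.TRE-Luc cells co-treated with compound and 1 nM T3. Measured in the same wells as the luciferase TR readout.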

[17] = molecular target: Glucocorticoid receptor (Homo sapiens) (UniProt P04150); assay: qHTS assay to identify small molecule antagonists of the glucocorticoid receptor (GR) signaling pathway (AID 720692; active = well fitted inhibition curve with a large enough effect in the signal ratio in the repeat runs, not every such curve was filed as active; the % refers to the signal ratio)
Procedure, shortened: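 Inhibition of glucocorticoid signalling is measured in HeLa cells with a GRE-controlled beta-lactamase reporter; cells are co-treated with compound and 5 nM dexamethasone (final) for 18 h before FRET substrate readout.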

[18] = molecular target: Androgen receptor (Homo sapiens) (UniProt P10275); assay: qHTS assay to identify small molecule antagonists of the androgen receptor (AR) signaling pathway (AID 743035; active = well fitted inhibition curve with a large enough effect in the signal ratio in the repeat runs, not every such curve was filed as active; the % refers to the signal ratio)
Procedure, shortened: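 Beta-lactamase FRET read (2 h RT incubation with LiveBLAzer B/G) following 16 h of compound plus R1881 treatment of AR-UAS-bla HEK293 cells, which had been pre-incubated 4 h at 37C.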

[19] = molecular target: Androgen receptor (Homo sapiens) (UniProt P10275); assay: qHTS assay to identify small molecule agonists of the androgen receptor (AR) signaling pathway (AID 743036; active = well fitted activation curve with a large enough effect in the signal ratio in the repeat runs, with a control signal flat, not every such curve was filed as active; the % refers to the signal ratio)
Procedure, shortened: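 Fluorescence from a beta-lactamase FRET substrate served as read-out in AR-UAS-bla GripTite HEK293 cells. Cells were treated with DMSO-dissolved compounds for 16 h at 37C, then with LiveBLAzer B/G substrate for 2 h at room temperature.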

[20] = molecular target: Androgen receptor (Homo sapiens) (UniProt P10275); assay: qHTS assay to identify small molecule agonists of the androgen receptor (AR) signaling pathway using the MDA cell line (AID 743040; note: nearly all actives have a fitted effect of over 20% in size)
Procedure, shortened: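 Luminescence from ONE-Glo, read after 30 min at room temperature, reflects MMTV-driven luciferase in MDA-kb2 cells (AR- and GR-responsive). Treatment lasted 16 h at 37C, 0% CO2.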
% is set by controls: 0 for no effect and ±100 for the full control effect.

Sequence of Androgen receptor (Homo sapiens) (P10275 whole entry, looked up): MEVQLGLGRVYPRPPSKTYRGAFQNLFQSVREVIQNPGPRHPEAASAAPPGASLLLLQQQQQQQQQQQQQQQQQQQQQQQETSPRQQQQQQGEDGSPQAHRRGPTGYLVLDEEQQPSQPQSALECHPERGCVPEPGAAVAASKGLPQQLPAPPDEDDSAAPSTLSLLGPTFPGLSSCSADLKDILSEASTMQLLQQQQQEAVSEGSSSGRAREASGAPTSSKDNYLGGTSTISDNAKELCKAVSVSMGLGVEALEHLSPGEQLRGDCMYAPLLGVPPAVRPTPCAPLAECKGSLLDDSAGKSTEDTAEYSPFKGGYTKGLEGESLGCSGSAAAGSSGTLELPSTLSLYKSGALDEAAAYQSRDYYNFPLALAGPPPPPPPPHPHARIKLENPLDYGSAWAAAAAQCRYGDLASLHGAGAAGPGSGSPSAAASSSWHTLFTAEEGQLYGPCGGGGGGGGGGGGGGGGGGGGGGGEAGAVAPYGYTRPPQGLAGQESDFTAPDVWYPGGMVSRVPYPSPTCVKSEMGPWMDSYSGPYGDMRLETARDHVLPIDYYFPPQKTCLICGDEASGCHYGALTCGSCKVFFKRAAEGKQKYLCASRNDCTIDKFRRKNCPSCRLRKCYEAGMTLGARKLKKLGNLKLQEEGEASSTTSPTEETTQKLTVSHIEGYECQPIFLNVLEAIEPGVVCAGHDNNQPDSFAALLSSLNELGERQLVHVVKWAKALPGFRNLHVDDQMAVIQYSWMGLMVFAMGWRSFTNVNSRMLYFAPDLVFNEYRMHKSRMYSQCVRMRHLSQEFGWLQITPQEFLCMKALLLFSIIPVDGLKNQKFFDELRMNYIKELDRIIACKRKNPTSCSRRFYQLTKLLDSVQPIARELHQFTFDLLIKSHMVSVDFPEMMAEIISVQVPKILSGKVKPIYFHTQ
Sequence of Glucocorticoid receptor (Homo sapiens) (P04150 whole entry, looked up): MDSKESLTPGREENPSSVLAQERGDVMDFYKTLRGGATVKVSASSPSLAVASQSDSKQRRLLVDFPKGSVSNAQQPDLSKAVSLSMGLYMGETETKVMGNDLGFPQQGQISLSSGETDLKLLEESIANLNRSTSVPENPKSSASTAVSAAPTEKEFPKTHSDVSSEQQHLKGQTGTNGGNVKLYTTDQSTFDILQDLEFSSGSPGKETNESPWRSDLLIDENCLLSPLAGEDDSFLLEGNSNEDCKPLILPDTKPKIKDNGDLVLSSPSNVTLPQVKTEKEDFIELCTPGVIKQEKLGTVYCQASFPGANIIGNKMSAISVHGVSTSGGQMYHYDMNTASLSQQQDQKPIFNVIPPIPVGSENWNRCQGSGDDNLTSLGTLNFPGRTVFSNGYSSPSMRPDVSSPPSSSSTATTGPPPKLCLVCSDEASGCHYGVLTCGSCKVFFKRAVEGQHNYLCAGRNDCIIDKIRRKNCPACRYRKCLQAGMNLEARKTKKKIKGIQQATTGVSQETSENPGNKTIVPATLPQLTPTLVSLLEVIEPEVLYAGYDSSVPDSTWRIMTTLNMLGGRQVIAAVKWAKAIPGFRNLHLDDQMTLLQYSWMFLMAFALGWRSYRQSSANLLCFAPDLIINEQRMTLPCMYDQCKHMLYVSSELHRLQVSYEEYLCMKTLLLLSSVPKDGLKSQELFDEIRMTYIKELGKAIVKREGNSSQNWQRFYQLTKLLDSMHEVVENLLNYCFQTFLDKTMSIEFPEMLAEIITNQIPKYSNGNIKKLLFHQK

NNC(N)=O
inactive: outcome [1] | outcome [2] | outcome [3] | outcome [4] | outcome [5] | outcome [6] | outcome [7] | outcome [8] | Potency [9] | Potency [10] | Potency [11] | Potency [12] | Potency [13] | Potency [14] | Potency [15] | Potency [16]

O=CCCl
inactive: outcome [1] | outcome [2] | outcome [3] | outcome [4] | outcome [5] | outcome [6] | outcome [7] | outcome [8] | Potency [9] | Potency [17] | Potency [10] | Potency [14] | Potency [15] | Potency [16]
active: Potency [11] 19.3 µM | Potency [13] 27.3 µM

CCOP(=S)(OCC)Oc1ccc(Cl)cc1Cl
inactive: outcome [1] | outcome [2] | outcome [3] | outcome [4] | outcome [5] | outcome [6] | outcome [7] | outcome [8] | Potency [9] | Potency [17] | Potency [10] | Potency [12] | Potency [13] | Potency [14] | Potency [15]

CNC(=O)O/N=C(/CSC)C(C)(C)C
inactive: outcome [1] | outcome [2] | outcome [3] | outcome [4] | outcome [5] | outcome [6] | outcome [7] | outcome [8] | Potency [9] | Potency [17] | Potency [11] | Potency [13] | Potency [14] | Potency [18] | outcome [19] | outcome [20] | Potency [15] | Potency [16]

CCN[C@@H](C)Cc1ccccc1
inactive: outcome [1] | outcome [2] | outcome [3] | outcome [4] | outcome [5] | outcome [6] | outcome [7] | outcome [8] | Potency [9] | Potency [17] | Potency [10] | Potency [11] | Potency [14] | Potency [18] | outcome [19] | outcome [20] | Potency [15] | Potency [16]

NCCOS(=O)(=O)O
inactive: outcome [1] | outcome [2] | outcome [3] | outcome [4] | outcome [5] | outcome [6] | outcome [7] | outcome [8] | Potency [9] | Potency [17] | Potency [11] | Potency [12] | Potency [13] | Potency [14] | Potency [15] | Potency [16]

O=P(O)(O)CN(CP(=O)(O)O)CP(=O)(O)O
inactive: fluorescence, % of fluorescein [1] -0.175% [at 18.6 µM] | fluorescence, % of fluorescent control [2] -0.0261% [at 18.6 µM] | activity change [3] -0.0587% [at 18.6 µM] | fluorescence, % of fluorescent control [4] 0.0352% [at 18.6 µM] | fluorescence, % of Rose Bengal [5] -0.0485% [at 18.6 µM] | fluorescence, % of fluorescent control [6] -0.13% [at 18.6 µM] | fluorescence, % of fluorescein control [7] 0.0644% [at 18.6 µM] | fluorescence, % of fluorescent control [8] -0.044% [at 18.6 µM] | Potency [9] | Potency [17] | Potency [10] | Potency [11] | Potency [13] | Potency [14] | Potency [15] | Potency [16]

O=c1[nH]c2ccccc2o1
inactive: outcome [1] | outcome [2] | outcome [3] | outcome [4] | outcome [5] | outcome [6] | outcome [7] | outcome [8] | Potency [9] | Potency [10] | Potency [11] | Potency [12] | Potency [13] | Potency [14] | Potency [15]

CN=CNc1ccc(C)cc1C
inactive: outcome [1] | outcome [2] | outcome [3] | outcome [4] | outcome [5] | outcome [6] | outcome [7] | outcome [8] | Potency [9] | Potency [17] | Potency [11] | Potency [13] | Potency [14] | Potency [15] | Potency [16]

O=C(Cl)C(Cl)(Cl)Cl
inactive: outcome [1] | outcome [2] | outcome [3] | outcome [4] | outcome [5] | outcome [6] | outcome [7] | outcome [8] | Potency [9] | Potency [10] | Potency [11] | Potency [12] | Potency [13] | Potency [14] | Potency [15]

CCNc1nc(NCC)nc(SC)n1
inactive: outcome [1] | outcome [2] | outcome [3] | outcome [4] | outcome [5] | outcome [6] | outcome [7] | outcome [8] | Potency [9] | Potency [17] | Potency [10] | Potency [14] | Potency [15] | Potency [16]

CC(C)C(C)(N)C#N (stereo not given)
inactive: outcome [1] | outcome [2] | outcome [3] | outcome [4] | outcome [5] | outcome [6] | outcome [7] | outcome [8] | Potency [9] | Potency [17] | Potency [11] | Potency [12] | Potency [13] | Potency [14] | Potency [16]

CCOC(=O)N(C)N=O
inactive: outcome [1] | outcome [2] | outcome [3] | outcome [4] | outcome [5] | outcome [6] | outcome [7] | outcome [8] | Potency [9] | Potency [17] | Potency [10] | Potency [11] | Potency [14] | Potency [15] | Potency [16]

COc1cc(CCN)cc(OC)c1OC
inactive: outcome [1] | outcome [2] | outcome [3] | outcome [4] | outcome [5] | outcome [6] | outcome [7] | outcome [8] | Potency [9] | Potency [17] | Potency [10] | Potency [11] | Potency [13] | Potency [14] | Potency [15] | Potency [16]

O=C(Cl)C(Cl)Cl
inactive: outcome [1] | outcome [2] | outcome [3] | outcome [4] | outcome [5] | outcome [6] | outcome [7] | outcome [8] | Potency [9] | Potency [10] | Potency [11] | Potency [12] | Potency [13] | Potency [14] | Potency [15]

O=[N+]([O-])c1cccc(CCl)c1
inactive: outcome [1] | outcome [2] | outcome [3] | outcome [4] | outcome [5] | outcome [6] | outcome [7] | outcome [8] | Potency [9] | Potency [17] | Potency [11] | Potency [13] | Potency [14] | Potency [15] | Potency [16]

CC(C)(C)c1cc(O)ccc1O
active: Potency [11] 4.22 µM and 7.7 µM | Potency [13] 6.68 µM and 48.6 µM and 12.2 µM | Potency [16] 8.41 µM and 68.6 µM and 48.6 µM
inactive and 26.8 µM (active): Potency [14]
inactive: outcome [1] | outcome [2] | outcome [3] | outcome [4] | outcome [5] | outcome [6] | outcome [7] | outcome [8] | Potency [9] | Potency [17] | Potency [15]
